# Test results taken from PubChem BioAssay (NCATS).
# Where “and” joins values, the source holds several entries; their conditions need not be identical. Identical values can stand only once. Inconclusive results are not listed. A structure can be active in one record and inactive in another. Calls of active or inactive are those of the source. Unless noted, calls come from the whole dose curve; as a rule, active = well fitted curve in the direction sought with a large enough effect; inconclusive = small, poorly fitted or top-dose-only effect, or another doubt; inactive = no such curve, though single readings can be large; an effect the other way counts as inactive or inconclusive.
# Columns and labels:
# [1] = AP1 Signaling Pathway (AID 357; active = well fitted curve in either direction with a large enough effect, not every such curve was filed as active;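 note: ME-180 reporter cells stimulated with EGF at its EC50 level; % is set by controls: 0 for no effect and ±100 for the full control effect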); conditions: ME-180 AP-1-bla reporter, EGF-induced, beta-lactamase ratio, 5 h
# Procedure, shortened: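 Beta-lactamase reporter under AP-1 response element, ME-180 background. Stimulus: EC50 EGF. Compound exposure 5 h, 37 °C. Detection: CCF4, 2.5 h RT, 460/530 nm. Values: AC50 from titration.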
# [2] = target: Cytochrome P450 1A2 (Homo sapiens) (UniProt P05177); assay: p450-cyp1a2 (AID 410; calls by dose curve; note: potency is the fitted concentration of half-maximal effect;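 for activity change, negative = inhibition: -100% = full effect of reference inhibitor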)
# Sequence of Cytochrome P450 1A2 (Homo sapiens) (P05177 whole entry, looked up): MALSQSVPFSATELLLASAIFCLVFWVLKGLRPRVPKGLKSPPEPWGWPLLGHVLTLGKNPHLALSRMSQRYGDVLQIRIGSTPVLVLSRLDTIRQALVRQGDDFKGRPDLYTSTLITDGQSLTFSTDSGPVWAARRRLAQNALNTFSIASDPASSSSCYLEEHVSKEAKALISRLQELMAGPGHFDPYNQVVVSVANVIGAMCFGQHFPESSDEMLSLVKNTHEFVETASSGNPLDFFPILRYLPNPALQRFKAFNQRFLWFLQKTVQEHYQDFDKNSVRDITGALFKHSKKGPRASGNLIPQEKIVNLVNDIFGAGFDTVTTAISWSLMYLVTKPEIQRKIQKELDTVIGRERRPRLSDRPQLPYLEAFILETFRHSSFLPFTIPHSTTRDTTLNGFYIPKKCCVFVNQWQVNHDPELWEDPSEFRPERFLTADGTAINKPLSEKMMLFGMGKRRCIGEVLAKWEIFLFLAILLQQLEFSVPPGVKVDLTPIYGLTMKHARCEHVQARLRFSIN
# Procedure, shortened: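 Luminescent demethylation readout: Luciferin-ME (100uM, equal to Km) turned over by 20nM CYP1A2 for 60 min at room temperature after NADPH regeneration addition, following 10 min compound preincubation. Normalization used 57 uM furafylline as full inhibition.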
# [3] = NFAT Signaling Pathway (AID 444; active = well fitted curve in either direction with a large enough effect, not every such curve was filed as active;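 note: carbachol stimulus at about its EC50 of 1 µM final; % is set by controls: 0 for no effect and ±100 for the full control effect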); conditions: Jurkat NFAT-bla M1, carbachol, beta-lactamase ratio, 5 h
# Procedure, shortened: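 Read-out: CCF4 FRET ratio (460 nm/530 nm) after 1 h RT dye loading, used for %activity and AC50 from titration series. Cells: Jurkat NFAT-β-lactamase/M1 line, treated with compound plus 1 uM carbachol for 5 h, 37 °C.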
# [4] = Stat Signaling Pathway (AID 446; active = well fitted curve in either direction with a large enough effect, not every such curve was filed as active;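 note: ME-180 cervical cancer cells given 40 pM IL-6 alongside compound; SIE-controlled beta-lactamase reporter measured as 460/530 nm FRET emission ratio; % is set by controls: 0 for no effect and ±100 for the full control effect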); conditions: ME-180 (cervical carcinoma) SIE beta-lactamase reporter, IL-6 stimulated, 5 h
# Procedure, shortened: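 Overnight-plated ME-180 cells bearing a STAT Inducible Element beta-lactamase reporter; 5 h co-exposure to compound and 40 pM IL-6; values normalized to 300 pM IL-6 and 125 nM JAK inhibitor controls.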
# [5] = target: Glucocorticoid receptor (Homo sapiens) (UniProt P04150); assay: GR-GFP Redistribution (AID 450;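 active = compounds whose dose series gives a full or clear partial fitted curve of increased nuclear translocation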; note: potency is the fitted concentration of half-maximal effect); conditions: U2OS GR-GFP nuclear translocation, laser cytometry, 2 h
# Sequence of Glucocorticoid receptor (Homo sapiens) (P04150 whole entry, looked up, the tested form may be a part): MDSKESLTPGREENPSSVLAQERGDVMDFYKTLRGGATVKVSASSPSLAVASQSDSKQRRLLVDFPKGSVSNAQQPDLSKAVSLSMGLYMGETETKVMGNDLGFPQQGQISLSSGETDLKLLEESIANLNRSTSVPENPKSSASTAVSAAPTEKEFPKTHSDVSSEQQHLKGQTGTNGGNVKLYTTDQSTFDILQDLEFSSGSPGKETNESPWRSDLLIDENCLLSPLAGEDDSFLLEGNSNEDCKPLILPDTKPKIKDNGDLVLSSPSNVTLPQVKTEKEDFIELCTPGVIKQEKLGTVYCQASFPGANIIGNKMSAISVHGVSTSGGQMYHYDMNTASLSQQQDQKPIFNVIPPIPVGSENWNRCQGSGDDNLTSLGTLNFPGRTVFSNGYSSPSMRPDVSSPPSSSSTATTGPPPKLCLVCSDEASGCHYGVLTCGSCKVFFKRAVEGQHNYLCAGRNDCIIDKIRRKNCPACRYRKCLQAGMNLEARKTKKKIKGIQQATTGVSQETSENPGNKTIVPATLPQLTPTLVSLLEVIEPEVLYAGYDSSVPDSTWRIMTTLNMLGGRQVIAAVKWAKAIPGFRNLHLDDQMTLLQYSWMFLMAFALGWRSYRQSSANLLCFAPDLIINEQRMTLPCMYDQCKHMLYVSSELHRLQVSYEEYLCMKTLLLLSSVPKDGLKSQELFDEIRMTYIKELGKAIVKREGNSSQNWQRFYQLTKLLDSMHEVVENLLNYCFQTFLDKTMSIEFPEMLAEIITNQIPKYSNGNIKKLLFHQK
# [6] = target: Glucocorticoid receptor (Homo sapiens) (UniProt P04150); assay: GR-EFC Redistribution (AID 451; calls by dose curve; note: potency is the fitted concentration of half-maximal effect); conditions: CHO-K1 GR-EFC translocation, beta-gal luminescence, 2 h
# Procedure, shortened: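 Translocation of GR-ED fusion to nuclear EA restores b-gal, read by luminescence after 1 h room-temperature detection. Engineered CHO-K1 biosensor cells, 1,000/well, exposed 2 h at 37 C to titrations up to 46 uM final.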
# [7] = target: Mitogen-activated protein kinase 10 (Mus musculus) (UniProt Q61831); assay: JNK3 AlphaScreen Assay (AID 530; active = well fitted curve in either direction with a large enough effect, not every such curve was filed as active;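 note: kinase came from lysate of stimulated human HepG2 cells; signal reports phosphorylation of biotinylated GST-cJun 1-79 at Ser73 with 10 µM ATP; % is set by controls: 0 for no effect and ±100 for the full control effect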)
# Procedure, shortened: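 qHTS titrations with 15 min compound pre-incubation before adding ATP (10 uM final). Read-out: AlphaScreen of Ser73-phosphorylated biotin-GST-cJun using HepG2 lysate JNK3 activated by IL-1β and TNFα.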
# [8] = target: Guanine nucleotide-binding protein G(i) subunit alpha-1 (Homo sapiens) (UniProt P63096); assay: qHTS Assay for Inhibitors of RGS12 GoLoco Motif Activity (Green Fluorophore) (AID 879);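 note: 0% = labeled peptide with Gαi1 and full inhibition = labeled peptide alone without protein; negative values mean loss of peptide binding seen as reduced polarization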
# Sequence of Guanine nucleotide-binding protein G(i) subunit alpha-1 (Homo sapiens) (P63096 whole entry, looked up): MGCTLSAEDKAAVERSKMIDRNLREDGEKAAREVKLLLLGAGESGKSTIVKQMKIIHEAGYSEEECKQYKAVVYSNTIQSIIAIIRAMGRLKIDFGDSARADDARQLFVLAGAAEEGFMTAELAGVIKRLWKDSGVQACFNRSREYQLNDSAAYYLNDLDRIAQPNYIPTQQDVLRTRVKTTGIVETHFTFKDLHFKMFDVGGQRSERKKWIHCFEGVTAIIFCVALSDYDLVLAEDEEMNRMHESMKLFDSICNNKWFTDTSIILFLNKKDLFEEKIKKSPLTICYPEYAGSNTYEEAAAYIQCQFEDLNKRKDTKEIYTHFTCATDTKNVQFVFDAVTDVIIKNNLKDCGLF
# Procedure, shortened: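 A drop in FITC polarization marked displacement of the FITC-tagged RGS12 GoLoco peptide (10 nM) from Gαi1 (50 nM). Compounds were incubated 10 min at room temperature in Tris pH 7.5 buffer containing 150 mM NaCl, 0.1 mM GDP and 0.05% NP40; unlabeled peptide titration served as control.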
# [9] = qHTS Assay for Identification of Small Molecule Agonists for Thrombopoietin (TPO) Signaling Pathway (AID 917); note: % is set by controls: 0 for no effect and ±100 for the full control effect
# Procedure, shortened: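 Cell-based luciferase reporter screen. Mouse Ba/F3 line stably expressing human TPO receptor; IL-3 removed overnight before plating. Co-treatment with compound and EC50 TPO (26 pM), 24 hrs at 37 C, then luminescence.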
# [10] = target: Muscarinic acetylcholine receptor M1 (Rattus norvegicus) (UniProt P08482); assay: qHTS Assay for Antagonists of Acetylcholine Muscarinic M1 Receptor: Measurement of IP-One Response (AID 944); note: nearly all actives have a fitted effect of over 75% in size
# Sequence of Muscarinic acetylcholine receptor M1 (Rattus norvegicus) (P08482 whole entry, looked up): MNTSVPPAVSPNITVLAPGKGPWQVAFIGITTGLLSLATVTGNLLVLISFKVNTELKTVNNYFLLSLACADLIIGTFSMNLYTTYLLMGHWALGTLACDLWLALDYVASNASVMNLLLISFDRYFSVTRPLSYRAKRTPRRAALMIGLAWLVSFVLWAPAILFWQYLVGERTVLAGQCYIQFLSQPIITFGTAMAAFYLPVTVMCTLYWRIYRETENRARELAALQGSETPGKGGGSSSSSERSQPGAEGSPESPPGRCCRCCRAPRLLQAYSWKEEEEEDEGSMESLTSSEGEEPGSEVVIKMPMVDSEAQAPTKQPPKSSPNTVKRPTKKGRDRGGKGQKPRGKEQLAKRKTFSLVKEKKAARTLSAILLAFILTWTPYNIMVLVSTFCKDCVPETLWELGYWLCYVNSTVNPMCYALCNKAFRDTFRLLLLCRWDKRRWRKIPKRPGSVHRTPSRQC
# Procedure, shortened: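 IP1 accumulation measured via TR-FRET between d2-IP1 and Eu-cryptate anti-IP1 antibody after carbachol (200 nM, EC80) stimulation for 30 min; rat M1-transfected CHO cells received compound 10 min before agonist.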
# [11] = target: Pyruvate kinase (Leishmania mexicana) (UniProt Q27686); assay: qHTS Validation Assay for Inhibitors of Leishmania Mexicana Pyruvate Kinase (AID 945);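 note: 0% = DMSO only neutral control wells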
# Procedure, shortened: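 Compounds are tested as eight-point concentration series. Reactions contain 0.2 nM LmPYK E451W, 0.5 mM PEP, 0.1 mM ADP, 7 mM MgCl2 and 50 mM KCl at pH 7.2, run 1 h at room temperature, then read by PKLight luminescence.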
# [12] = target: Pyruvate kinase PKM (Homo sapiens) (UniProt P14618); assay: qHTS Assay for Activators of Human Muscle Pyruvate Kinase (AID 954; active = well fitted curve in the direction sought with a large enough effect, not every such curve was filed as active;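 note: 0% = uninhibited enzyme and -100% = no enzyme or full thiadiazolimine inhibition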)
# Sequence of Pyruvate kinase PKM (Homo sapiens) (P14618 whole entry, looked up): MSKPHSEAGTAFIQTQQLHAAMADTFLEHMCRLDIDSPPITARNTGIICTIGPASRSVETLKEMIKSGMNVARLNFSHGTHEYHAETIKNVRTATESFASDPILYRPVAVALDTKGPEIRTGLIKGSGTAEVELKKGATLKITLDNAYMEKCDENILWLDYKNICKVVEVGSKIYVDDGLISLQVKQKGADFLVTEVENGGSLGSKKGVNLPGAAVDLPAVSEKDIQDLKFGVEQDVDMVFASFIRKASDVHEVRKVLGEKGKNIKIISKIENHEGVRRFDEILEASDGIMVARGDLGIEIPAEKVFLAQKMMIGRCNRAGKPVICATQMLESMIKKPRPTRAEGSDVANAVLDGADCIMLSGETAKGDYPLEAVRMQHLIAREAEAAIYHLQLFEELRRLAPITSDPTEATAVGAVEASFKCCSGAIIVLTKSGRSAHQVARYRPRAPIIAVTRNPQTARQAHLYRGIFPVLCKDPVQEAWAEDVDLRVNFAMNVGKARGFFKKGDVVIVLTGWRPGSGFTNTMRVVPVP
# Procedure, shortened: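 Screening used highly purified human pyruvate kinase M2 under submaximal activity, with PEP at its Km and ADP below Km. After an hour at room temperature, ATP was read by luciferase luminescence.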
# [13] = target: Alpha-galactosidase A (Homo sapiens) (UniProt P06280); assay: Counterscreen for Glucocerebrosidase Inhibitors: qHTS Assay for Human alpha-Galactosidase at pH 4.5 (AID 992); note: 0% is about no effect
# Sequence of Alpha-galactosidase A (Homo sapiens) (P06280 whole entry, looked up): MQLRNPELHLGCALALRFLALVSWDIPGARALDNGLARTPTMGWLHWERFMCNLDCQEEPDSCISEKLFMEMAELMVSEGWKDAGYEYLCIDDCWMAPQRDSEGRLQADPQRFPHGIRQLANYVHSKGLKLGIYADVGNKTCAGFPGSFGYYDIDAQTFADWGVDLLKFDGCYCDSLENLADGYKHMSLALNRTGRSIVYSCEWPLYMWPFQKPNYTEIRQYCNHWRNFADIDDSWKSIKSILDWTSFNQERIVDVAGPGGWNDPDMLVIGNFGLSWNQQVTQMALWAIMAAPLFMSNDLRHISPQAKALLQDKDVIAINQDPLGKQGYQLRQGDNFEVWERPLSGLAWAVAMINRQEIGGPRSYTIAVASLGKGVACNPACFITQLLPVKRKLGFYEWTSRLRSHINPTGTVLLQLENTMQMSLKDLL
# Procedure, shortened: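 Each compound is preincubated briefly with 2 nM enzyme before substrate addition (80 uM); plates then sit 20 min at ambient temperature, are quenched with 1M NaOH/1M glycine, and read fluorometrically.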
# [14] = target: alpha-glucosidase (Oryza sativa, rice) (UniProt Q653V4); assay: Counterscreen for Glucocerebrosidase Inhibitors: qHTS Assay for Rice alpha-Glucosidase at pH 5.0 (AID 997);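 note: 0% = full activity with enzyme and -100% = basal without enzyme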
# Procedure, shortened: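 Endpoint fluorogenic assay at pH 5.0: compounds (0.7 nM to 77 uM) titrated against 4 nM rice enzyme and 400 uM 4-MU-alpha-glucoside for 20 min at room temperature; NaOH/glycine stop, read ex 365/em 440 nm, Hill-fitted AC50.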
# [15] = qHTS Assay for Lipid Storage Modulators (AID 1519; calls by dose curve); conditions: Drosophila S3 cells, BODIPY lipid droplet/cell ratio, laser cytometry, cells loaded with oleic acid
# Procedure, shortened: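 Cells seeded at 5,000 per well were treated with compounds over a concentration series and loaded with oleic acid (400 uM, as added). Lipid droplet fluorescence (488 nm excitation, 500-530 nm channel) was read by laser-scanning cytometry and normalized to 20 uM Triacsin C.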
# [16] = target: Ubiquitin carboxyl-terminal hydrolase 1 (Homo sapiens) (UniProt O94782); assay: Inhibitors of USP1/UAF1: Pilot qHTS (AID 504865);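 note: rhodamine fluorescence freed from ubiquitin-rhodamine substrate followed over time; top concentration of the series differs between compounds; % is set by controls: 0 for no effect and ±100 for the full control effect; nearly all actives have a fitted effect of over 35% in size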
# Sequence of Ubiquitin carboxyl-terminal hydrolase 1 (Homo sapiens) (O94782 whole entry, looked up): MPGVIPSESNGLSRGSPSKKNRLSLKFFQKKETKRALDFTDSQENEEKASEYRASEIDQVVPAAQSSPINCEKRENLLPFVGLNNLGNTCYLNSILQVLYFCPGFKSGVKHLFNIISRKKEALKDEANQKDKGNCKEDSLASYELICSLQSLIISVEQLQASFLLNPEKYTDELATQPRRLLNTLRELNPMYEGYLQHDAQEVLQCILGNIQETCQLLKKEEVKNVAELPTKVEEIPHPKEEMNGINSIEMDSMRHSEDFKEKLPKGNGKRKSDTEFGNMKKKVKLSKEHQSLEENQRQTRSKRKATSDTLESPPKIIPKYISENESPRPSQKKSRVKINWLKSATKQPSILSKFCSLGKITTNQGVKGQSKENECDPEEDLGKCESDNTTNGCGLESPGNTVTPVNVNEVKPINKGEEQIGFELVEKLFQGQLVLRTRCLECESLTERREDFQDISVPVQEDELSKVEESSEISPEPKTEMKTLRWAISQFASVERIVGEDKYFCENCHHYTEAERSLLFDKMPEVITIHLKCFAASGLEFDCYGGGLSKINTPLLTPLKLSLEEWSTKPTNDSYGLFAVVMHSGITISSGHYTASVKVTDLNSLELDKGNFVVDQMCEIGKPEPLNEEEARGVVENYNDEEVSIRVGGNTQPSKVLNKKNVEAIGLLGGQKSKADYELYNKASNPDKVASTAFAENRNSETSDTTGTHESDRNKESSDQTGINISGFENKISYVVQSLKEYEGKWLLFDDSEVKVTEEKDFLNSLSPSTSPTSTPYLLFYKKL
# Procedure, shortened: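 In 50mM HEPES pH 7.8 containing 0.5mM EDTA, 1mM TCEP, 0.1 mg/ml BSA and 0.01% Tween-20, 1nM USP1/UAF1 is exposed to compound for 15 min, then Ub-Rho (150nM final) is added and fluorescence is read over time.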
# [17] = target: DNA dC->dU-editing enzyme APOBEC-3G (Homo sapiens) (UniProt Q9HC16); assay: qHTS for inhibitors of Vif-A3G interactions: Validation (AID 588379); note: 0% is about no effect
# Sequence of DNA dC->dU-editing enzyme APOBEC-3G (Homo sapiens) (Q9HC16 whole entry, looked up): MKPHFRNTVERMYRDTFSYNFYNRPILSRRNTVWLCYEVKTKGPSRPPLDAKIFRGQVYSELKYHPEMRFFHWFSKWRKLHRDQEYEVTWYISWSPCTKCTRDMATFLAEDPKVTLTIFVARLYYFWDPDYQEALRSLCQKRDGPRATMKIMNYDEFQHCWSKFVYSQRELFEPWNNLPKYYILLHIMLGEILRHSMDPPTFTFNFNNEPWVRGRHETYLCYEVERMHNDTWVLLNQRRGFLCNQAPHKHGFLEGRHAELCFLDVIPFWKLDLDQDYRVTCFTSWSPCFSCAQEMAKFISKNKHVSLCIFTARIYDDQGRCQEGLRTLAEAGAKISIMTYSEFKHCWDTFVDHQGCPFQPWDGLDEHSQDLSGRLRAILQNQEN
# Procedure, shortened: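 Yellow fluorescence (Ex 488, Em 500-530) of Vif-coexpressing HeLa A3G-eYFP cells, scanned by Acumen cytometer, reports blocked A3G degradation. Cells plated at 700/well overnight at 37 deg C before compound addition, then a further overnight compound incubation at 37 deg C.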
# [18] = system: Zika virus NS2B-NS3 protease; assay: Primary screen GU AMC qHTS for Zika virus inhibitors (AID 1347154);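 note: 0% = no-inhibitor control and -100% = no-enzyme control; nearly all actives have a fitted effect of over 70% in size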
# Procedure, shortened: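 Fluorogenic AMC-substrate cleavage by noncovalent NS2B-NS3 protease complex (25 nM, pH 8.0 Tris buffer with Tween 20) followed for 15 minutes at room temperature (~20% conversion). Percent inhibition from ex340/em450 signal change, fitted by 4-parameter Hill equation.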
# [19] = Primary qHTS for small molecule stabilizers of the endoplasmic reticulum resident proteome: Secreted ER Calcium Modulated Protein (SERCaMP) assay (AID 1508630); note: % is set by controls: 0 for no effect and ±100 for the full control effect
# Procedure, shortened: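 The SH-SY5Y reporter protocol was run at 3 concentrations up to 38.3 uM (primary) or 11 concentrations (follow-up): 16 h compound, 100 nM thapsigargin for 4 h, then extracellular luciferase luminescence.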
# [20] = target: 3',5'-cyclic-AMP phosphodiesterase 4B (Homo sapiens) (UniProt Q07343); assay: qHTS Assay for Inhibitors of PDE-IV (AID 607; active = well fitted activation curve with a large enough effect in the main read-out, with a control signal flat, not every such curve was filed as active; note: % of control where 0% means no effect)
# Sequence of 3',5'-cyclic-AMP phosphodiesterase 4B (Homo sapiens) (Q07343 whole entry, looked up): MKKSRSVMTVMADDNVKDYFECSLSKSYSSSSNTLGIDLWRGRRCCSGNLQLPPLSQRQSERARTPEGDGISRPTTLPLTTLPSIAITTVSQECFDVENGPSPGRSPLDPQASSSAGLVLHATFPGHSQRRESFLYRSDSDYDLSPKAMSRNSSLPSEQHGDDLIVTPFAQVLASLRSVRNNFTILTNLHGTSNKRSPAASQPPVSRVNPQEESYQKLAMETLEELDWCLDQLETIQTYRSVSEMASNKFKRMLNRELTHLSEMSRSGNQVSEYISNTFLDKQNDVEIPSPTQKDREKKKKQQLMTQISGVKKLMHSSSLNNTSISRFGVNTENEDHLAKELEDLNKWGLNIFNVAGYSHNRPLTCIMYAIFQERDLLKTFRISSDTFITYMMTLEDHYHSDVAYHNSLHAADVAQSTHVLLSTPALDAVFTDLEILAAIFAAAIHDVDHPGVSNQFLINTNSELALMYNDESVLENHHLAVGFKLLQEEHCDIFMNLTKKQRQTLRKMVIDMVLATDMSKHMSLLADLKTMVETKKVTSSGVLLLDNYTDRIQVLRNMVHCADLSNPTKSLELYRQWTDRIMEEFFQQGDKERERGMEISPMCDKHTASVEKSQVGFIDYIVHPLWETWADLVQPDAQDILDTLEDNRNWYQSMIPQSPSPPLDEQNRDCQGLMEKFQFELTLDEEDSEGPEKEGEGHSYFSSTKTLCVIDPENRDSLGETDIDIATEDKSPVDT
# Procedure, shortened: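 Live HEK293 cells with a modified cyclic nucleotide-gated (CNG) channel report intracellular cAMP via membrane-potential dye fluorescence (ex 535/em 590 nm). Endogenous PDE-IV was targeted. Compounds were tested at up to 22.9 uM final; RO 20-1724 100 uM served as control.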
# [21] = target: Cytochrome P450 2C9 (Homo sapiens) (UniProt P11712); assay: qHTS Assay for Inhibitors and Substrates of Cytochrome P450 2C9 (AID 883); note: potency is the fitted concentration of half-maximal effect; nearly all actives have a fitted effect of over 60% in size
# Procedure, shortened: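 Luminescent read-out of deoxyluciferin hydroxylation, normalized to 57uM sulphaphenazole (AC100). Reaction: 10nM enzyme, 100uM Luciferin-H (equal to KM), 25mM KPO4, 10 min compound preincubation, then 60 min with NADPH regeneration, both at 37C.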
# [22] = measured here: cell count channel max response
# [23] = measured here: lipid channel max response
structure (smiles),measurement,setting,value
O=C(NCCNC[C@@H](O)COc1ccc(O)cc1)N1CCOCC1,"activity change, negative = inhibition",[1]; at 17.2 µM (top of the series),-7.17% (inactive)
same,"activity change, negative = inhibition",[1]; at 38 µM (top of the series),-6.28% (inactive)
same,Potency,[2],inactive
same,"activity change, negative = inhibition",[3]; at 17.2 µM (top of the series),-2.05% (inactive)
same,"activity change, negative = inhibition",[3]; at 38 µM (top of the series),-2.2% (inactive)
same,"activity, negative = inhibition",[4]; at 17.2 µM (top of the series),6.36% (inactive)
same,"activity, negative = inhibition",[4]; at 38 µM (top of the series),-6.64% (inactive)
same,Potency,[5],> 46 µM (inactive) and > 20.6 µM (inactive)
same,Potency,[6],> 46 µM (inactive) and > 20.6 µM (inactive)
same,Potency,[7],inactive
same,outcome,[8],inactive
same,Potency,[9],inactive
same,Potency,[10],inactive
same,Potency,[11],inactive
same,outcome,[12],inactive
same,outcome,[13],inactive
same,outcome,[14],inactive
same,"activity change, negative = inhibition",[15]; at 25.7 µM (top of the series),-1.5% (inactive)
same,"activity change, negative = inhibition",[15]; at 57.5 µM (top of the series),-3.4% (inactive)
same,max response,[15]; [22],-11.7% and -2.05%
same,max response,[15]; [23],-12.6% and -5.19%
same,Potency,[16],inactive
same,Potency,[17],inactive
same,Potency,[18],inactive
same,Potency,[19],inactive
CC(C)NC[C@@H](O)COc1ccc(CCOCC2CC2)cc1,"activity change, negative = inhibition",[1]; at 17.2 µM (top of the series),-7.61% (inactive)
same,"activity change, negative = inhibition",[1]; at 38 µM (top of the series),1.38% (inactive)
same,Potency,[2],15.8 µM (active) and 12.6 µM (active) and inactive
same,"activity change, negative = inhibition",[3]; at 17.2 µM (top of the series),-13.9% (inactive)
same,"activity change, negative = inhibition",[3]; at 38 µM (top of the series),5.51% (inactive)
same,"activity, negative = inhibition",[4]; at 17.2 µM (top of the series),9.37% (inactive)
same,"activity, negative = inhibition",[4]; at 38 µM (top of the series),21.1% (inactive)
same,Potency,[5],> 46 µM (inactive) and > 20.6 µM (inactive)
same,Potency,[6],> 46 µM (inactive) and > 20.6 µM (inactive)
same,Potency,[7],inactive
same,Potency,[20],inactive
same,outcome,[8],inactive
same,Potency,[21],631 nM (active)
same,Potency,[9],inactive
same,Potency,[10],inactive
same,Potency,[11],inactive
same,outcome,[12],inactive
same,outcome,[14],inactive
same,"activity change, negative = inhibition",[15]; at 25.7 µM (top of the series),-3.72% (inactive)
same,"activity change, negative = inhibition",[15]; at 57.5 µM (top of the series),3.94% (inactive)
same,max response,[15]; [22],2.99% and 8.52%
same,max response,[15]; [23],-0.358% and 14.4%
same,Potency,[16],inactive
same,Potency,[17],inactive
same,Potency,[18],inactive
same,Potency,[19],inactive
